# Key:
# Assay in all cases: thermal shift delta Tm vs DMSO control; higher = stronger stabilization (binding)
# Settings in all cases: 12.5 µM; protein concentration 2 µM
# [1] = tested on: LOC_OS04G57630-cb004
# Summary of the method: (§1)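 Compounds dissolved in DMSO were added to purified rice kinase domain constructs, which had been expressed in E. coli, for differential scanning fluorimetry. Each well held 19.5 μl of 2 μM kinase in 100 mM potassium phosphate pH 7.5, 150 mM NaCl, 10% glycerol and 5 × SYPRO Orange. Fluorescence was followed from 25°C to 95°C at a rate of 0.05°C/s. Shifts in Boltzmann-fitted melting temperature are triplicate means relative to DMSO-only protein.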
# [2] = tested on: LOC_OS05G07850-cb002
# Summary of the method: as §1
# [3] = tested on: LOC_OS05G16824-cb004
# Summary of the method: as §1
# [4] = tested on: LOC_OS05G28520-cb001
# Summary of the method: as §1
# [5] = tested on: LOC_OS05G30820-cb001
# Summary of the method: as §1
# [6] = tested on: LOC_OS05G43570-cb004
# Summary of the method: as §1
# [7] = tested on: LOC_OS06G16330-cb003
# Sequence of LOC_OS06G16330-cb003 (as listed by the source): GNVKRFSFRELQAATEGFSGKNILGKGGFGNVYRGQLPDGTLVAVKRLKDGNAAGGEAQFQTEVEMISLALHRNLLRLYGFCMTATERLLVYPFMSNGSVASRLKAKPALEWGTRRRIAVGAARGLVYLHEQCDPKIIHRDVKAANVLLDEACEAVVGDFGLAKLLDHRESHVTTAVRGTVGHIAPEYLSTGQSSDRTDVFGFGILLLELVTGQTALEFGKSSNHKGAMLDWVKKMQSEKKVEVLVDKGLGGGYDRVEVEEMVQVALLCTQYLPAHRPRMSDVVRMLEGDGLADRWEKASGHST
# Summary of the method: as §1
# [8] = tested on: T1, LOC_OS06G22820-cb001
# T1 sequence (whole entry): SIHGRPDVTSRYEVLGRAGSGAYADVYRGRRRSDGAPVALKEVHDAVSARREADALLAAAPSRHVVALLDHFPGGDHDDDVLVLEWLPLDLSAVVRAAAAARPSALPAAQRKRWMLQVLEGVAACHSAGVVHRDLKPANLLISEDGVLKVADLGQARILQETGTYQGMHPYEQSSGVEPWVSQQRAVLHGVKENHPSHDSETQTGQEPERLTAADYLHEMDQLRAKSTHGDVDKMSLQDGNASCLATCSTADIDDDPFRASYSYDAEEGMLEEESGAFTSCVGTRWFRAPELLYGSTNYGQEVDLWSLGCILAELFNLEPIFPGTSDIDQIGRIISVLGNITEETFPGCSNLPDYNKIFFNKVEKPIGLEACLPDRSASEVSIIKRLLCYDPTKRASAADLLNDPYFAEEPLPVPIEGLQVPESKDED
# Summary of the method: as §1
# [9] = tested on: LOC_OS07G06570-cb004
# Summary of the method: as §1
# [10] = tested on: LOC_OS07G07230-cb001
# Summary of the method: as §1
SMILES,thermal shift delta Tm [1] [°C],thermal shift delta Tm [2] [°C],thermal shift delta Tm [3] [°C],thermal shift delta Tm [4] [°C],thermal shift delta Tm [5] [°C],thermal shift delta Tm [6] [°C],thermal shift delta Tm [7] [°C],thermal shift delta Tm [8] [°C],thermal shift delta Tm [9] [°C],thermal shift delta Tm [10] [°C]
C[C@@H](N)[C@H]1CC[C@H](C(=O)Nc2ccncc2)CC1,0.06,0.75,1.53,0.81,0.41,0.43,0.4,0.94,0.98,0.08
NC1(c2ccc(-c3nc4ccn5c(=O)[nH]nc5c4cc3-c3ccccc3)cc2)CCC1,-0.22,1.31,-1.83,0.28,0.4,0.14,0.62,0.61,0.66,0.17
COc1ccc2c(Oc3ccc(NC(=O)c4c(C)n(CC(C)(C)O)n(-c5ccccc5)c4=O)nc3)ccnc2c1,1.04,9.73,-1.1,0.15,0.52,1.07,5.11,0.68,0.62,-0.14
CCN1C(=O)CNc2ncc(-c3ccc(-c4nc[nH]n4)nc3C)nc21,-0.18,0.15,-3.58,0.29,0.42,-0.33,-0.44,0.23,0.95,0.66
O=c1c(O)c(-c2cc(O)c(O)c(O)c2)oc2cc(O)cc(O)c12 [Myricetin],0.92,4.43,1.57,0.55,0.97,1.55,6.62,1.33,-1.03,0.47
Nc1nc(N)c2nc(-c3cccc(O)c3)c(-c3cccc(O)c3)nc2n1,0.04,5.27,-5.41,0.94,0.79,0.92,0.76,0.53,1.54,0.2
COc1ccc2c(c1)[C@]1(C[C@H]1c1ccc3c(/C=C/c4ccc(CN5C[C@@H](C)O[C@@H](C)C5)cc4)n[nH]c3c1)C(=O)N2,7.27,12.3,9.09,0.02,-0.63,0.5,11.6,0.46,0.63,-0.28
CCn1c(=O)c(-c2cc[nH]n2)cc2c(C)nc(N)nc21,0.11,3,-1.71,0.22,0.35,-0.07,0.86,0.06,0.51,0.61
O=c1[nH]nc(Sc2ncc([N+](=O)[O-])s2)n1-c1ccc2c(c1)OCCO2,-1.46,-1.46,-2.53,0.59,0.64,0.84,-0.58,0.5,3.84,0.07
COc1ccccc1-c1cc(Nc2cccc(CS(N)(=O)=O)c2)ncn1,0.35,5.65,3.26,0.95,0.39,0.37,4.76,0.66,0.36,-0.22
CCS(=O)(=O)Nc1ccc2c(c1)/C(=C(/Nc1ccc(CN3CCCCC3)cc1)c1ccccc1)C(=O)N2 [Hesperadin],7.62,11.8,16.8,-0.02,2.48,0.56,13.1,0.6,0.84,-0.17
CC(C)(CCCCCC(O)CCCCCC(C)(C)C(=O)O)C(=O)O,0.04,0.87,0.14,0.47,0.38,0.54,-0.14,0.48,0.64,-0.4
CC(C)N(CCC(=O)c1ccc2ccccc2c1)Cc1ccccc1,0.41,4.18,-2.65,-0.95,-1.16,-0.34,-1.31,-1.34,0.13,0.23
C=CC(=O)Nc1cccc(Nc2nc(Nc3ccc(OCCOC)cc3)ncc2F)c1,3.06,12.6,5.6,1.99,1.06,1.03,7.95,0.96,0.79,0.63
C#Cc1cccc(Nc2ncnc3cc(OCCOC)c(OCCO)cc23)c1,0.14,8.23,0.76,-0.52,0.4,0.13,3.5,0.25,0.7,-0.14
N#Cc1c(Oc2ccc(F)c(NC(=O)Cc3cccc(C(F)(F)F)c3)c2)ccc2nc(NC(=O)C3CC3)sc12,0.09,0.32,-2.82,0.59,0.49,0.4,0.5,0.74,1.21,0.32
COc1cc2ncnc(Oc3cccc(NC(=O)Nc4cc(C(C)(C)C(F)(F)F)on4)c3)c2cc1OC,0.6,2.95,-2.76,0.72,0.54,0.45,0.19,0.58,1.77,0.79
COc1cccc2cc(-c3nc([C@H]4CC[C@H](C(=O)O)CC4)n4ncnc(N)c34)[nH]c12,0.17,3.87,-4.58,0.34,0.73,0.5,-0.07,0.66,0.52,0.08
COc1cc(OC)cc(-c2cc3cnc(N)nc3nc2NC(=O)NC(C)(C)C)c1,0.07,1.66,-1.45,-0.04,0.11,0.05,-0.44,0.29,1.06,1
C=CC(=O)Nc1cccc(Sc2nc(Nc3ccc(N4CCN(C)CC4)cc3)ncc2Cl)c1,4.52,11.5,7.67,7.81,2.25,0.95,5.61,-0.33,0.28,0.95
COc1cc2c(Oc3ccc4[nH]c(C)cc4c3F)ncnc2cc1OCCCN1CCCC1 [Cediranib (AZD2171)],0.99,1.23,1.08,-0.22,0.46,0.17,-0.02,0.55,0.63,0.34

SMILES,thermal shift delta Tm [1] [°C],thermal shift delta Tm [2] [°C],thermal shift delta Tm [3] [°C],thermal shift delta Tm [4] [°C],thermal shift delta Tm [5] [°C],thermal shift delta Tm [6] [°C],thermal shift delta Tm [7] [°C],thermal shift delta Tm [8] [°C],thermal shift delta Tm [9] [°C],thermal shift delta Tm [10] [°C]
N#CC(=C(/N)Sc1ccccc1N)/C(C#N)=C(\N)Sc1ccccc1N,-0.53,-1.4,-1.67,1.16,0.39,0.33,1.2,1.19,-0.22,0.58
C=CC(=O)Nc1cc(Nc2nccc(-c3c[nH]c4ccccc34)n2)c(OC)cc1N(C)CCN(C)C,0.51,11,-1.05,0.61,0.72,0.75,6.67,0.58,1.6,0.9
CC1=C(C(=O)Nc2cc3cn[nH]c3cc2F)C(c2ccc(C(F)(F)F)cc2)CC(=O)N1 (stereo not given),-0.15,0.48,-6.69,-0.3,0.33,1.08,-0.13,0.24,0.71,0.37
Nc1nccc(Oc2ccc3c(C(=O)Nc4cccc(C(F)(F)F)c4)cccc3c2)n1,0.43,-1.62,-1.01,0.93,0.73,0.58,0,0.99,1.61,0.15
Cn1c(=O)c(Oc2ccc(F)cc2F)cc2cnc(NC(CCO)CCO)nc21,-0.25,0.33,-2.67,0.51,0.63,0.19,-0.27,0.72,1.46,0.54
CN1CCN(c2ccc(C(=O)Nc3n[nH]c4ccc(Cc5cc(F)cc(F)c5)cc34)c(NC3CCOCC3)c2)CC1 [Entrectinib (RXDX-101)],2.05,10.2,5.23,3.71,0.38,0.47,8.44,0.27,0.88,0.63
O=C(NC(NC(=S)Nc1ccc(F)c([N+](=O)[O-])c1)C(Cl)(Cl)Cl)C(c1ccccc1)c1ccccc1 (stereo not given),1.38,8.68,0.69,1.84,1.61,2.15,0.69,1.79,1.83,0.79
O=C(O[C@@H]1Cc2c(O)cc(O)cc2O[C@@H]1c1cc(O)c(O)c(O)c1)c1cc(O)c(O)c(O)c1 [(-)-Epigallocatechin Gallate],0.03,-2.62,-0.59,0.94,0.74,1.57,0.52,1.84,-0.75,0.18
O=C(c1ccc(/C=C/c2n[nH]c3ccccc23)cc1)N1CCNCC1,3.95,9.5,10.5,2.59,1.8,0.66,7.34,0.53,1.15,0.03
CC[C@@H](N)CNc1ccnc(-c2cc(-c3cnn(C)c3)ccc2O)n1,1.21,8.12,8.38,-0.2,0.07,0.12,4.5,0.55,0.8,0.48
CN1CCN(C2CCN(C(=O)Nc3cc(Oc4ccc(NC(=O)C5(C(=O)Nc6ccc(F)cc6)CC5)c(F)c4)ccn3)CC2)CC1 [Golvatinib (E7050)],0.73,5.87,-0.83,6.78,0.39,0.58,2.41,0.51,1.02,0.08
CO[C@H]1C[C@@H]2CC[C@@H](C)[C@@](O)(O2)C(=O)C(=O)N2CCCC[C@H]2C(=O)O[C@H]([C@H](C)C[C@@H]2CC[C@@H](OC(=O)C(C)(CO)CO)[C@H](OC)C2)CC(=O)[C@H](C)/C=C(\C)[C@@H](O)[C@@H](OC)C(=O)[C@H](C)C[C@H](C)/C=C/C=C/C=C/1C,-0.25,0.18,-4.25,0.46,0.38,0.24,-0.27,0.76,0.91,0.12
Oc1ccc(Nc2nc(-c3ccc(Cl)cc3)cs2)cc1,0.01,3.59,-0.03,0.45,1.05,-0.07,0.92,0.79,-0.41,0.38
C[S+]([O-])c1ccc(-c2nc(-c3ccc(F)cc3)c(-c3ccncc3)[nH]2)cc1 (stereo not given),0.89,1.83,-0.97,1.26,0.6,1.12,0.69,0.87,1.21,0.43
O=C(Nc1cccnc1)c1cc(-c2ccnc(F)c2)ccc1OCc1ccccc1,0.47,4.72,1.19,0.34,0.36,-0.18,-0.02,0.4,0.99,0.03
Oc1c2ccccc2c2c3c(cccc13)N=N2,2.27,9.83,9.67,0.7,1.62,1,5.84,0.87,1.14,-0.13
Cc1cccc(CC(=O)N2CCc3c2ccc(-c2cn(C)c4ncnc(N)c24)c3F)n1,1.09,2.24,0.43,0.62,0.47,0.42,1.13,0.75,1.03,1.75
CCn1c2ccccc2c2cc(Nc3ccnc(NCCCN4CCOCC4)n3)ccc21,0.23,3.68,-1.41,0.55,0.41,0.2,0.02,0.32,1.17,0.72
Cc1ccc(S(=O)(=O)/C=C/C#N)cc1,2.48,7.56,-14.7,0.54,-0.01,-0.14,-0.31,0.01,1.13,-0.21
Cc1cc(NC(=O)c2cccc(NC(=O)/C=C/CN(C)C)c2)ccc1Nc1nccc(-c2cccnc2)n1,7.66,2.7,1.96,1.08,0.57,0.56,2.18,1.05,1.56,-0.14
O=C1NC(=O)/C(=C/c2ccc(-c3ccc(F)cc3O)o2)S1,1.54,6.53,3.79,1.52,1.01,2.03,3.28,2.41,1.83,0.13

# Reference: the supplement of paper PMC9694430
